Source: the antibiotic and cytotoxicity screens of Wong et al. (2023)
Hit rate of the full screen: of about 39,000 compounds, about 3,300 (8.5%) were called active. The sample holds actives, similar compounds and a random draw of the others, so the mix is not that of the screen.

Test system: HepG2
Experiment: cytotoxicity call (relative viability < 0.9)
Conditions: 10 µM

Row | Structure (SMILES) | cytotoxicity call
1 | CCC(=O)C12CC3CC(CC(C3)C1)C2 | inactive
2 | COc1ccc2c(c1)c(CC(=O)O)c(C)n2C(=O)c1ccc(Cl)cc1 | inactive
3 | COc1ccc(C#Cc2cnc3c(c2)C(=O)N([C@H](C)CO)C[C@H](C)[C@H](CN(C)S(=O)(=O)c2cccc(F)c2)O3)cc1OC | inactive
4 | C[C@H]1CN([C@@H](C)CO)C(=O)c2cc(NC(=O)Cc3cn(C)c4ccccc34)ccc2O[C@@H]1CN(C)Cc1ccc(-c2ccccc2)cc1 | active
5 | Cc1ccc(S(=O)(=O)Nc2cccc3c2O[C@H](CN(C)Cc2ccc(Cl)c(Cl)c2)[C@H](C)CN([C@H](C)CO)C3=O)cc1 | inactive
6 | CNC(=O)c1ccc(CO)cc1 | inactive
7 | C[C@@H]1CCCCO[C@H](CN(C)Cc2ccc(C(F)(F)F)cc2)[C@@H](C)CN([C@H](C)CO)C(=O)c2cc(NC(=O)Nc3ccccc3)ccc2O1 | inactive
8 | Cc1ccc(S(=O)(=O)Nc2ccc3c(c2)C(=O)N([C@H](C)CO)C[C@H](C)[C@H](CN(C)Cc2ccc(C(F)(F)F)cc2)OCCCC[C@@H](C)O3)cc1 | active
9 | Cc1cncc2cccc(S(=O)(=O)NCCN(C/C=C/c3ccc(Br)cc3)C/C=C/c3ccc(Br)cc3)c12 | inactive
10 | C[C@@H]1CN([C@@H](C)CO)C(=O)c2cc(NC(=O)CCCN(C)C)ccc2O[C@@H]1CN(C)Cc1ccccc1 | inactive
11 | C[C@@H]1CN([C@H](C)CO)C(=O)c2cc(NS(=O)(=O)c3ccc(Cl)cc3)ccc2O[C@@H](C)CCCCO[C@@H]1CN(C)Cc1ccc(C(F)(F)F)cc1 | inactive
12 | O=C(CCCCCCC(=O)Nc1ccc([C@@H]2O[C@H](CSc3ccncc3)C[C@H](c3ccccc3)O2)cc1)NO | inactive
13 | C[C@@H]1CN([C@@H](C)CO)S(=O)(=O)c2ccc(C#Cc3ccccc3)cc2O[C@@H]1CN(C)C(=O)c1ccccn1 | inactive
14 | C[C@H]1CN([C@@H](C)CO)C(=O)Cc2cc(NS(C)(=O)=O)ccc2O[C@H]1CN(C)C | inactive
15 | O=C(C[C@H]1CC[C@@H](NC(=O)c2cnccn2)[C@H](CO)O1)NCc1ccccc1F | inactive
16 | Cc1cc(Nc2cc(C)on2)nc([C@H]2CCN(C(=O)CN)C2)n1 | inactive
17 | C[C@@H]1CCCCO[C@@H](CN(C)C(=O)Nc2cccc3ccccc23)[C@@H](C)CN([C@H](C)CO)C(=O)c2cc(NC(=O)CCC(F)(F)F)ccc2O1 | inactive
18 | Fc1cccc2c(Cl)ccnc12 | inactive
19 | C[C@H](CO)N1C[C@H](C)[C@H](CN(C)S(=O)(=O)c2ccc(F)cc2)Oc2ccc(NC(=O)Nc3cccc4ccccc34)cc2CC1=O | active
20 | O=C(C[C@H]1CC[C@@H]2[C@H](COC[C@H](O)CN2S(=O)(=O)c2ccccc2)O1)N1CCOCC1 | inactive
21 | N=C(N)NCCCCNC(=N)N | active
22 | C[C@@H]1CN([C@H](C)CO)C(=O)Cc2cc(NC(=O)CCCCCC(=O)Nc3ccccc3N)ccc2O[C@H]1CN(C)Cc1ccc(C(F)(F)F)cc1 | inactive
23 | O=C1CSCCN1 | inactive

Row | Structure (SMILES) | cytotoxicity call
24 | COCC#Cc1cnc2c(c1)C(=O)N([C@@H](C)CO)C[C@@H](C)[C@H](CN(C)C(=O)Nc1ccc(OC)cc1)O2 | inactive
25 | C[C@@H]1CCCCO[C@H](CN(C)C(=O)NC2CCCCC2)[C@@H](C)CN([C@@H](C)CO)C(=O)c2cc(NC(=O)Nc3ccc(C(F)(F)F)cc3)ccc2O1 | inactive
26 | Cc1ccc(S(=O)(=O)N(C)C[C@H]2OCCCC[C@H](C)Oc3ccc(NC(=O)NC4CCCCC4)cc3C(=O)N([C@H](C)CO)C[C@H]2C)cc1 | inactive
27 | C[C@H]1CN([C@@H](C)CO)C(=O)c2cc(NC(=O)Nc3ccc(F)cc3)ccc2O[C@@H]1CN(C)Cc1ccc(-c2ccccc2)cc1 | inactive
28 | C[C@H]1CN([C@@H](C)CO)S(=O)(=O)c2ccc(C#Cc3ccccc3F)cc2O[C@H]1CN(C)C(=O)Cc1ccncc1 | inactive
29 | Cc1ccc(S(=O)(=O)Nc2ccc3c(c2)CC(=O)N([C@@H](C)CO)C[C@@H](C)[C@@H](CN(C)C(=O)NC(C)C)O3)cc1 | inactive
30 | O=C(C=Cc1ccc(O)cc1)c1ccccc1 | active
31 | CO[C@H](CN(C)C(=O)Nc1ccc(C(F)(F)F)cc1)[C@@H](C)CN(Cc1ccccc1Cl)[C@@H](C)CO | inactive
32 | CO[C@H]1CN(C)C(=O)c2cc(NC(=O)CC(F)(F)F)ccc2OC[C@H](C)N(C(=O)C2CCOCC2)C[C@@H]1C | inactive
33 | C[C@H](CO)N1C[C@H](C)[C@H](CN(C)Cc2ccc3c(c2)OCO3)Oc2ccc(NC(=O)C3CC3)cc2CC1=O | inactive
34 | C[C@H](N)CCCP(=O)(O)O | inactive
35 | CCCCC(CC)CN1CN(CC(CC)CCCC)CC(C)(N)C1 (centres undefined) | active
36 | C[C@@H]1CCCCO[C@H](CN(C)C(=O)CCCN(C)C)[C@@H](C)CN([C@@H](C)CO)C(=O)c2cc(N(C)C)ccc2O1 | inactive
37 | COc1ccc(NC(=O)Nc2ccc3c(c2)C(=O)N([C@H](C)CO)C[C@@H](C)[C@H](CN(C)S(=O)(=O)c2ccc(Cl)cc2)OCCCC[C@@H](C)O3)cc1 | active
38 | C[C@@H]1CN([C@@H](C)CO)C(=O)CCCn2nncc2CO[C@@H]1CN(C)S(=O)(=O)c1ccc(C#N)cc1 | inactive
39 | C[C@@H]1CN([C@@H](C)CO)C(=O)Cc2cc(NC(=O)Nc3cccc4ccccc34)ccc2O[C@H]1CN(C)C(=O)Nc1ccc2c(c1)OCO2 | inactive
40 | COc1ccc(NC(=O)N2C[C@@H](O)COC[C@@H]3O[C@@H](CC(=O)NCc4ccccc4OC)CC[C@H]32)cc1 | inactive
41 | CC(/C=C/C(=O)NO)=C\c1ccccc1OCc1cn(CCNC(=O)[C@@H](NS(=O)(=O)c2ccc(C)cc2)C(C)C)nn1 | inactive
42 | CN1C(=O)c2cc(NC(=O)c3cscn3)ccc2OC[C@@H]2O[C@H](CC(=O)N3CCOCC3)CC[C@@H]21 | inactive
43 | Cc1noc(C)c1S(=O)(=O)Nc1ccc2c(c1)C(=O)N([C@H](C)CO)C[C@H](C)[C@@H](CN(C)C(=O)Nc1cccc3ccccc13)OCCCC[C@@H](C)O2 | inactive
44 | COc1ccc(NC(=O)Nc2cccc3c2O[C@H](CN(C)Cc2ccc(Oc4ccccc4)cc2)[C@@H](C)CN([C@H](C)CO)C3=O)cc1 | inactive
45 | C[C@H](CO)N1C[C@H](C)[C@@H](CN(C)Cc2ccc(Cl)c(Cl)c2)OCCCC[C@H](C)Oc2ccc(NC(=O)NC3CCCCC3)cc2C1=O | active
46 | C[C@@H]1CN([C@H](C)CO)C(=O)CCCn2cc(nn2)CO[C@H]1CN(C)Cc1cccc2c1OCCCO2 | inactive

Row | Structure (SMILES) | cytotoxicity call
47 | C[C@@H]1CN([C@@H](C)CO)C(=O)c2c(c3ccccc3n2C)-c2ccccc2CO[C@H]1CN(C)C(=O)Nc1ccc(-c2ccccc2)cc1 | inactive
48 | C[C@H]1CN([C@@H](C)CO)C(=O)c2cc(NC(=O)Cn3cnnn3)ccc2O[C@H]1CN(C)S(=O)(=O)c1ccc(F)cc1 | inactive
49 | CCOC(=O)[C@@](C)(N)Cc1ccc(O)c(O)c1 | inactive
50 | C[C@@H]1CCCCO[C@H](CN(C)S(C)(=O)=O)[C@@H](C)CN([C@@H](C)CO)C(=O)c2cc(N(C)C)ccc2O1 | inactive
51 | COCCOC(=O)N1C(=O)[C@@]2(c3cc(C#Cc4ccc(OC)cc4)ccc31)[C@H](c1ccc(O)cc1)N1[C@H](c3ccccc3)[C@H](c3ccccc3)OC(=O)[C@H]1[C@@H]2C(=O)N1CCCCCCC1 | active
52 | Nc1ccn([C@@H]2O[C@H](CO)[C@@H](O)[C@H]2O)c(=O)n1 | inactive
53 | COCC(=O)N(C)C[C@@H]1Oc2cc(C#Cc3ccccc3)ccc2S(=O)(=O)N([C@@H](C)CO)C[C@@H]1C | inactive
54 | C[C@H]1CN([C@@H](C)CO)C(=O)Cc2cc(NC(=O)Nc3ccc4c(c3)OCO4)ccc2O[C@H]1CN(C)Cc1ccc(Cl)c(Cl)c1 | active
55 | C[C@@H]1CCCCO[C@H](CN(C)Cc2ccc(Cl)c(Cl)c2)[C@@H](C)CN([C@H](C)CO)C(=O)c2cc(NS(=O)(=O)c3ccccc3)ccc2O1 | inactive
56 | Fc1ccc(-c2nc3ccc4ccccc4c3c3c2CCC3)cc1 | inactive
57 | C[C@H]1CCCCO[C@@H](CN(C)Cc2ccc(C(F)(F)F)cc2)[C@@H](C)CN([C@@H](C)CO)C(=O)c2cc(NS(=O)(=O)c3ccc(Cl)cc3)ccc2O1 | inactive
58 | O=C(C[C@H]1CC[C@@H]2[C@H](COC[C@@H](O)CN2C(=O)Nc2ccc(F)cc2)O1)NCCCN1CCOCC1 | inactive
59 | C[C@@H]1CCCCO[C@H](CN(C)S(=O)(=O)c2ccccc2)[C@H](C)CN([C@@H](C)CO)C(=O)c2cc(NC(=O)Nc3ccc(F)cc3)ccc2O1 | active
60 | CC(C)NC(=O)N(C)C[C@@H]1OCCCC[C@H](C)Oc2ccc(NS(C)(=O)=O)cc2C(=O)N([C@H](C)CO)C[C@@H]1C | inactive
61 | C[C@@H]1CCCCO[C@@H](CN(C)CC2CC2)[C@@H](C)CN([C@H](C)CO)C(=O)c2cc(NC(=O)Nc3ccc(C(F)(F)F)cc3)ccc2O1 | active
62 | Cc1ccc(S(=O)(=O)Nc2cccc3c2O[C@H](CN(C)C(=O)Nc2cccc4ccccc24)[C@@H](C)CN([C@H](C)CO)C3=O)cc1 | inactive
63 | O=C(O)C[C@@H]1CC[C@H]2[C@@H](COC[C@@H](O)CN2S(=O)(=O)c2ccc(F)cc2)O1 | inactive
64 | C[C@@H]1CCCCO[C@@H](CN(C)C(=O)c2ccccc2)[C@@H](C)CN([C@H](C)CO)C(=O)c2cc(NC(=O)CCC(F)(F)F)ccc2O1 | inactive
65 | C[C@@H]1CCCCO[C@@H](CN(C)C(=O)Nc2ccc3c(c2)OCO3)[C@@H](C)CN([C@@H](C)CO)C(=O)c2cc(NC(=O)NC3CCCCC3)ccc2O1 | inactive
66 | Cc1ccc(S(=O)(=O)N(C)C[C@@H]2OCCCC[C@H](C)Oc3ccc(NC(=O)C4CCCCC4)cc3C(=O)N([C@H](C)CO)C[C@@H]2C)cc1 | inactive
67 | CC12CCC3c4ccc(O)cc4CCC3C1CCC2=O (centres undefined) | inactive
68 | COc1ccc(C#Cc2ccc3c(c2)O[C@H](CN(C)C(C)=O)[C@H](C)CN([C@H](C)CO)S3(=O)=O)cc1 | inactive
69 | COc1ccc(CN(C)C[C@H]2Oc3ccc(NC(=O)Nc4cccc5ccccc45)cc3CC(=O)N([C@@H](C)CO)C[C@@H]2C)cc1 | active
